In the assay the target is T1, GST-Aq-NF-kB (Amphimedon queenslandica, UniProt A9Y5G7 2-389).
T1 sequence: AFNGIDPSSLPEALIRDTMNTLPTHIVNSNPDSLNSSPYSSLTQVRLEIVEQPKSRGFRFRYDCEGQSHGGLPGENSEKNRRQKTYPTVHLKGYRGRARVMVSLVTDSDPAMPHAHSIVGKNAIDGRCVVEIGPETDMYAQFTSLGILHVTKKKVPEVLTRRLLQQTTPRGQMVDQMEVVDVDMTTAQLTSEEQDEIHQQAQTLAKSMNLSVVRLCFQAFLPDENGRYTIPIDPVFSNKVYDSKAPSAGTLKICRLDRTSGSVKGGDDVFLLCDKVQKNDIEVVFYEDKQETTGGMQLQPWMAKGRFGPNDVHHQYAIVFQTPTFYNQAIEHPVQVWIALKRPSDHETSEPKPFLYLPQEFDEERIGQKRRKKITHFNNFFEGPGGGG
Briefly: protein-binding microarray (PBM); PBM: ~300 nM protein, 6 mM HEPES pH 7.8, 80 mM KCl, 0.5 mM EDTA, 0.5 mM EGTA, 6% glycerol, 35 ng/ul poly-dIdC, 1% milk, 1 h, room temperature; Ap Aiptasia and Nv Nematostella (sea anemones) / Co Capsaspora / Aq Amphimedon (sponge) / Dm Drosophila / Hu human; RHD is the Rel homology domain; high values mean tight binding. Conditions: dsDNA, one strand shown.
For “CCGATTAACATCAAAGAATTCCCTGATGTTAATCGGGTCTTGATTCGCTTGACGCTGCTG”, the binding signal came out at 6.11 z-score.
Take “CCGATTAACATCAGGGGGTTTAATGATGTTAATCGGGTCTTGATTCGCTTGACGCTGCTG”: the binding signal was 5.24 z-score.
“CCGATTAACATCAAATTCCCCCCTGATGTTAATCGGGTCTTGATTCGCTTGACGCTGCTG” had a binding signal of 7.65 z-score.
“CCGATTAACATCACGAATCCCCCTGATGTTAATCGGGTCTTGATTCGCTTGACGCTGCTG”: the binding signal came to 5.26 z-score.
In turn, “CCGATTAACATCACGGGGAATCCTGATGTTAATCGGGTCTTGATTCGCTTGACGCTGCTG” registered a binding signal of 7.48 z-score.
Regarding “CCGATTAACATCAGGGAAAATAATGATGTTAATCGGGTCTTGATTCGCTTGACGCTGCTG”, the binding signal stood at 4.47 z-score.
In turn, “CCGATTAACATCAGGGGACTTTATGATGTTAATCGGGTCTTGATTCGCTTGACGCTGCTG” registered a binding signal of 7.13 z-score.
Next, “CCGATTAACATCACATTCCCCCCTGATGTTAATCGGGTCTTGATTCGCTTGACGCTGCTG”: 5.7 z-score; “CCGATTAACATCAACAAACCCCCTGATGTTAATCGGGTCTTGATTCGCTTGACGCTGCTG”: 5.03 z-score.
On to “CCGATTAACATCAGGAAACCCCATGATGTTAATCGGGTCTTGATTCGCTTGACGCTGCTG”, for which the binding signal was 4.84 z-score.
“CCGATTAACATCAAATTCCCCCTTGATGTTAATCGGGTCTTGATTCGCTTGACGCTGCTG” returned a binding signal of 8.5 z-score.
“CCGATTAACATCAAAATTTCCCATGATGTTAATCGGGTCTTGATTCGCTTGACGCTGCTG” returned a binding signal of 5.77 z-score.
Next, “CCGATTAACATCAGGCAACCCCCTGATGTTAATCGGGTCTTGATTCGCTTGACGCTGCTG”: 6.21 z-score.
“CCGATTAACATCAAGGGTGGGAATGATGTTAATCGGGTCTTGATTCGCTTGACGCTGCTG” displayed a binding signal of 2.63 z-score.
In the case of “CCGATTAACATCAGGGGAACAACTGATGTTAATCGGGTCTTGATTCGCTTGACGCTGCTG”, the binding signal was 5.43 z-score.
Turning to “CCGATTAACATCACCGTTCCCCCTGATGTTAATCGGGTCTTGATTCGCTTGACGCTGCTG”, the binding signal is 4.51 z-score.
“CCGATTAACATCAAAACATTCCCTGATGTTAATCGGGTCTTGATTCGCTTGACGCTGCTG” displayed a binding signal of 6.04 z-score.
The sequence “CCGATTAACATCAGGGATTTTACTGATGTTAATCGGGTCTTGATTCGCTTGACGCTGCTG” had a binding signal of 5.29 z-score.
For “CCGATTAACATCACGGGAGTCCCTGATGTTAATCGGGTCTTGATTCGCTTGACGCTGCTG”, the binding signal amounted to 5.18 z-score.
Consider “CCGATTAACATCAAAATCCCCCATGATGTTAATCGGGTCTTGATTCGCTTGACGCTGCTG”, for which the binding signal turned out to be 7.37 z-score.
The sequence “CCGATTAACATCAAGGGAAATCCTGATGTTAATCGGGTCTTGATTCGCTTGACGCTGCTG” yielded a binding signal of 6.57 z-score.
“CCGATTAACATCAGGGTAAACCCTGATGTTAATCGGGTCTTGATTCGCTTGACGCTGCTG” came in with a binding signal of 6.52 z-score.
“CCGATTAACATCAATCTTTCCCCTGATGTTAATCGGGTCTTGATTCGCTTGACGCTGCTG” gave a binding signal of 5.91 z-score.
As for “CCGATTAACATCACGAATTTCCCTGATGTTAATCGGGTCTTGATTCGCTTGACGCTGCTG”, the binding signal came to 5.22 z-score.
Next, “CCGATTAACATCAGGACCTCCCCTGATGTTAATCGGGTCTTGATTCGCTTGACGCTGCTG”: 6.93 z-score; “CCGATTAACATCAGGGGATTTAATGATGTTAATCGGGTCTTGATTCGCTTGACGCTGCTG”: 6 z-score; “CCGATTAACATCAAATTTCCCGTTGATGTTAATCGGGTCTTGATTCGCTTGACGCTGCTG”: 5.53 z-score.
In the case of “CCGATTAACATCATGGGGAAAAATGATGTTAATCGGGTCTTGATTCGCTTGACGCTGCTG”, the binding signal stood at 4.9 z-score.
Sequence “CCGATTAACATCAAAACCCCCCATGATGTTAATCGGGTCTTGATTCGCTTGACGCTGCTG” gave a binding signal of 7.39 z-score.
As to “CCGATTAACATCAAAGAAACCCCTGATGTTAATCGGGTCTTGATTCGCTTGACGCTGCTG”, the binding signal came to 5.01 z-score.
Next, “CCGATTAACATCACGTACTTCCCTGATGTTAATCGGGTCTTGATTCGCTTGACGCTGCTG”: 3.04 z-score; “CCGATTAACATCAGGATTACCCCTGATGTTAATCGGGTCTTGATTCGCTTGACGCTGCTG”: 5.53 z-score.
For “CCGATTAACATCAACGAATTCCCTGATGTTAATCGGGTCTTGATTCGCTTGACGCTGCTG”, the binding signal came out at 3.08 z-score.
In turn, “CCGATTAACATCAGGGGGAGGAATGATGTTAATCGGGTCTTGATTCGCTTGACGCTGCTG” yielded a binding signal of 4.59 z-score.
Next, “CCGATTAACATCAGGGGTAAATATGATGTTAATCGGGTCTTGATTCGCTTGACGCTGCTG”: 3.06 z-score; “CCGATTAACATCAGGGAAGAACCTGATGTTAATCGGGTCTTGATTCGCTTGACGCTGCTG”: 5.54 z-score.
In the case of “CCGATTAACATCAAAATTACCCATGATGTTAATCGGGTCTTGATTCGCTTGACGCTGCTG”, the binding signal amounted to 4.84 z-score.
The sequence “CCGATTAACATCAAATTCCCCCGTGATGTTAATCGGGTCTTGATTCGCTTGACGCTGCTG” returned a binding signal of 7.32 z-score.
As to “CCGATTAACATCAGGGGGATTACTGATGTTAATCGGGTCTTGATTCGCTTGACGCTGCTG”, the binding signal is 6.92 z-score.

Source of the values: publication PMC5700166.
